Compound activity deposited in PubChem by several laboratories.
SENP7 block – inhibitors of human SENP7 protease; 330,000 tested, 1.5% active; recombinant SENP7, Z-RLRGG-aminoluciferin luminescence, 40 min; inhibition, % at 5 µM;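 active means inhibition above about 50% at the single test dose, limit read from the data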;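 further: plate controls were DMSO with enzyme for no effect and no enzyme buffer wells for full effect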
SENP6 inh – inhibitors of human SENP6 protease. 330,000 tested, 1.8% active. Recombinant SENP6 catalytic domain, aminoluciferin luminescence. Q9GZR1. inhibition, % at 10 µM. AID 2599;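 active means inhibition above about 50% at the single tested dose, limit read from the data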;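 further: plate controls were DMSO wells with enzyme for no effect and DMSO wells lacking enzyme for full effect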
Target sequence (Q9GZR1 628-1112 limits assumed): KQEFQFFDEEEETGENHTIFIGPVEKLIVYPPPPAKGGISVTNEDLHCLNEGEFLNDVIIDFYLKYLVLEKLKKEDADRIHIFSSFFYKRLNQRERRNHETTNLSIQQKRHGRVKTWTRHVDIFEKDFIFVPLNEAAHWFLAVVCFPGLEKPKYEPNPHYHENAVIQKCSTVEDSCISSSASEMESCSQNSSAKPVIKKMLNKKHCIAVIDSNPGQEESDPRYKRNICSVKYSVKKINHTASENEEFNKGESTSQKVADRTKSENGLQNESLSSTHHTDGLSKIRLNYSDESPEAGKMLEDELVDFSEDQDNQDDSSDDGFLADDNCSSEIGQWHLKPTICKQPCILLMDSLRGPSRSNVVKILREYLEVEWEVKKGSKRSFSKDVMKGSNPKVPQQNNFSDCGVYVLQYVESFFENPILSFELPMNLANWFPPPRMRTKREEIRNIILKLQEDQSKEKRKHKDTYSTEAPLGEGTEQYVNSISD
HSP90 refold inh – blocks HSP90-mediated luciferase refolding in reticulocyte lysate; inhibition, % at 5.6 µM; Rabbit reticulocyte lysate, luciferase refolding luminescence, 3 h; 290,000 tested, 0.91% active; AID 1789;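 active means inhibition above the screen-wide mean plus 3 SD, computed separately per campaign, cut at about 16% in these data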;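 further: 0% = DMSO wells and 100% = 60 µM geldanamycin wells; inhibitors lower the luminescence because luciferase stays unfolded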
SENP8 block-1 – SENP8 (human) protease inhibition | inhibition, % at 20 µM | recombinant SENP8, Nedd8 substrate fluorescence | 360,000 tested, 0.64% active | Q96LD8; in the data active means inhibition mostly above about 40%, no sharp cut-off; inactive means mostly below about 27%
SENP8 block-2 – blocks the human protease SENP8; Q96LD8; purified SENP8, Z-RLRGG-aminoluciferin cleavage, luminescence; inhibition, % at 10 µM; 330,000 tested, 1.2% active; AID 2540; in the data active means inhibition above about 50%
SENP8 confirm – confirmation of human SENP8 protease inhibitors. shares compounds with SENP7 block. Recombinant SENP8, Z-RLRGG-aminoluciferin luminescence, 60 min. inhibition, % at 12.5 µM. 6,200 tested, 40% active. AID 488912;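 active means mean inhibition across replicates above about 50%, limit read from the data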
SENP6 confirm – human SENP6 inhibition, confirmed. shares compounds with SENP7 block. recombinant SENP6, Z-RLRGG-aminoluciferin luminescence. inhibition, % at 12.5 µM. 6,200 tested, 58% active. AID 488915
SENP7 conf – confirmation of human SENP7 protease inhibitors | shares compounds with SENP7 block | recombinant SENP7, Z-RLRGG-aminoluciferin luminescence, 40 min | inhibition, % at 12.5 µM | 6,200 tested, 69% active | AID 488917
Casp3 SENP sel – selectivity test for SENP inhibitors: human caspase-3 inhibition; shares compounds with SENP7 block; purified caspase-3, Z-DEVD-aminoluciferin luminescence, 60 min; inhibition, % at 12.5 µM; 6,200 tested, 60% active; AID 488918;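 active means mean inhibition above about 50%, limit read from the data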;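 further: plate controls were enzyme with DMSO for no effect and wells without caspase-3 for full effect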
Luc interf – interferes with luciferase luminescence in SENP counter-screen | shares compounds with SENP7 block | 6,200 tested, 39% active | inhibition, % at 12.5 µM | Pre-incubated SENP8/Z-RLRGG-aminoluciferin, luciferase luminescence interference;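 active means mean inhibition above about 50% when retested at one dose, limit read from the data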;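 further: plate controls were DMSO wells with completed reaction for no effect and substrate without enzyme for full effect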
Numbers without * were called inactive; . = not tested or not shown. Rows were chosen to be rich in hits. Some 2.8% of all compounds tested hit in one or more screens of this group.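 How the source made its calls, unless noted: active means mean inhibition above about 50% in the one-dose retest (limit read from the data); inactive means the rest.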

SMILES	SENP7 block	SENP6 inh	HSP90 refold inh	SENP8 block-1	SENP8 block-2	SENP8 confirm	SENP6 confirm	SENP7 conf	Casp3 SENP sel	Luc interf
Cc1cc(C)c(NC(=O)CSc2nnc(-c3ccncc3)n2Cc2ccco2)c(C)c1	70*	-27	1	11	-7	7	8	1	4	2
CSc1ccccc1C(=O)Nc1ccc2c(c1)OCCO2	18	12	-1	22	-20	.	.	.	.	.
COC(=O)c1sc(NC(=O)C2c3ccccc3Oc3ccccc32)c(C(=O)OC)c1C	-6	-14	-4	-4	1	.	.	.	.	.
CCOC(=O)CN(C(=O)CSc1nnc2c(n1)[nH]c1ccccc12)c1ccccc1	0	-19	-1	-3	-6	.	.	.	.	.
O=C(CSc1ccsc1[N+](=O)[O-])Nc1cc(F)ccc1F	.	.	6	8	.	.	.	.	.	.
Cc1nc(-c2ccccc2)sc1C(=O)O	36	43	2	9	40	.	.	.	.	.
Cc1c(C(=O)N(C)C2CCCCC2)sc2ncnc(N3CCN(c4ccccc4F)CC3)c12	-3	-2	3	5	12	.	.	.	.	.
O=C(NN1C(=O)C2C3c4ccccc4C(c4ccccc43)[C@@H]2C1=O)c1ccccc1 (stereo not given in full)	2	-5	-6	14	-1	.	.	.	.	.
COCCOc1ccc(C(F)(F)F)cc1Nc1nc2ccccc2o1	-3	5	4	-250	3	.	.	.	.	.
CCN1CCN(C(=O)c2ccc(CSc3ccc(C)cc3)cc2)CC1	0	11	0	10	-2	.	.	.	.	.
C/C(=N\Nc1ccccn1)c1ccc(OC(F)F)cc1	-7	-5	-3	10	-12	.	.	.	.	.
Clc1ccc(-c2nnc(-c3ccco3)o2)cc1	73*	63*	0	-188	52*	36	41	59*	54*	0
COc1ccc(C(=O)O/N=C(\C)c2nccs2)cc1	97*	79*	0	6	87*	73*	96*	100*	96*	43
Oc1c(-c2cc(-c3ccco3)[nH]n2)ccc2ccccc12	55*	44	-1	-11	55*	3	69*	86*	17	5
O=c1c2cc(F)ccc2sn1-c1ccccc1	22	84*	.	5	75*	83*	84*	96*	88*	77*
N/C(=N\OC(=O)COc1ccccc1)c1ccccn1	2	0	-5	11	-1	.	.	.	.	.
Cc1cc(C)nc(SCC(=O)N/N=C/c2ccc3c(c2)OCO3)n1	4	62*	-10	-6	52*	6	9	-5	2	7
CCn1ccnc1CN1CCN(CC=C(C)C)C(CCO)C1 (stereo not given)	-8	-6	-1	26	-16	.	.	.	.	.
O=C(CNS(=O)(=O)c1cccc2nsnc12)NCc1ccc(Cl)cc1	3	2	1	14	-2	.	.	.	.	.
CC1=NN(c2ccccc2)C(=O)/C1=C/c1cccc(C)c1	52*	23	5	70*	-1	2	16	-1	-2	-4
CCOC(=O)N=S(N)(=O)c1ccc(Cl)cc1 (stereo not given)	2	1	-1	13	51*	-22	-13	-8	-9	-5
Cc1ccc(C(=O)N2CCC2(C)C(=O)NC(C)C)cc1 (stereo not given)	.	.	.	6	.	.	.	.	.	.
O=C(Nc1ccc(CSc2ccccc2)cc1)c1ccco1	89*	84*	1	0	69*	7	63*	95*	72*	38
CCCN(CCC)c1nc(Cl)nc(NCc2ccco2)n1	1	-23	1	5	2	.	.	.	.	.
COc1cccc(OC)c1C1=CC(=O)C[C@H](c2ccc3c(c2)OCO3)C1	-5	-16	.	17	0	.	.	.	.	.
SMILES	SENP7 block	SENP6 inh	HSP90 refold inh	SENP8 block-1	SENP8 block-2	SENP8 confirm	SENP6 confirm	SENP7 conf	Casp3 SENP sel	Luc interf
CCOc1ccc(Nc2nc(-c3cccnc3)cs2)cc1	70*	20	-6	-1	18	-9	11	11	6	-3
Cc1cc(=O)oc2cc(OCC(=O)Nc3nccs3)ccc12	29	42	6	-83	26	.	.	.	.	.
Clc1cc(Cl)c(OCc2nc(-c3ccccn3)no2)cc1Cl	81*	61*	-5	6	81*	15	50	96*	52*	8
c1ccc(-c2noc(-c3cccnc3)n2)cc1	7	76*	-4	12	58*	3	60*	88*	77*	16
Cc1nn(-c2ccccc2)c(Cl)c1/C=N/NC(=O)c1ccnn1C	94*	94*	5	5	87*	59*	81*	97*	92*	55*
Cc1nc(NC(=O)CSc2ccc(-c3nc4ccccc4[nH]3)cn2)sc1C	-5	4	1	-246	-12	.	.	.	.	.
Cc1cc(C)n2c(Nc3ccc4c(c3)OCCO4)c(CC(C)C)nc2n1	.	.	.	2	.	.	.	.	.	.
COc1cccc(C(=O)Nc2ccc(NC(=O)C3CC3)cn2)c1	82*	85*	5	22	60*	69*	69*	89*	89*	12
Cc1ccc(C(=O)Nc2ccc3c(c2)CCC3)o1	80*	82*	2	9	68*	72*	68*	92*	82*	78*
Cc1ccc(NC(=O)c2cccs2)cc1	53*	40	-1	5	23	34	38	75*	65*	52*
Cc1ccc(C(=O)Nc2ccc3c(c2)OCCO3)o1	7	54*	5	8	30	52*	44	80*	82*	62*
O=C(O)c1ccc(N=Nc2c(-c3ccccc3)[nH]oc2=O)cc1	39	33	-2	22	59*	-8	-6	19	7	1
CC(=O)Nc1ccc(N=Cc2c(O)c(C(=O)Nc3ccccc3)cc3ccccc23)cc1	30	45	2	.	72*	21	16	20	14	11
CC(C)C[C@@H](CNCC(=O)[C@H](CC(=O)O)NC(=O)c1[nH]cnc1C(=O)N[C@H](CN)CC(C)C)NC(=O)c1nc[nH]c1C(=O)N[C@@H](Cc1ccccc1)C(=O)O	.	.	.	3	.	.	.	.	.	.
O=C(Oc1ccccc1)c1ccc(COC(=O)c2cnccn2)cc1	89*	94*	-5	16	76*	-22	80*	97*	87*	85*
CCC(=O)c1ccc(OCC(=O)OCC(=O)Nc2cccc(S(=O)(=O)N3CCCC3)c2)cc1	-1	-9	.	6	-2	.	.	.	.	.
COc1ccc(-c2nn(-c3ccccc3)cc2C=O)cc1[N+](=O)[O-]	2	17	-2	8	5	.	.	.	.	.
